In PubChem BioAssay (Tox21):
Records with an inconclusive call do not appear. Activity calls are given as the source filed them. Unless noted, calls come from the whole dose curve; as a rule, active = well fitted curve in the direction sought with a large enough effect in the repeat runs; inconclusive = weak or mixed curves; inactive = no such curve, though single readings can be large; an effect the other way counts as inactive or inconclusive.

Legend:
[1] = qHTS assay to identify small molecule antagonists of the estrogen receptor beta (ER-beta) signaling pathway - cell viability counter screen (AID 1259382);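 note: HEK293T cells carrying ER-beta-UAS-bla reporter stimulated with estradiol; series mostly up to about 92 µM; nearly all actives have a fitted effect of over 55% in size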
How it was run: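 ER-beta-UAS-bla HEK293T cells (2,000/well, 2% charcoal-stripped FBS) were pre-incubated 6 hr at 37C, then given compound plus 1nM final 17-beta-estradiol for 16 hr. Viability was read in the same wells by CellTiter-Glo luminescence after 30 min at room temperature.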

[2] = qHTS assay to identify small molecule agonists or antagonists of the thyroid stimulating hormone receptor (TSHR) signaling pathway - wild type cell line counter screen (AID 1259384; calls by dose curve)
How it was run: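 Wild-type HEK293 cells were plated 18 h at 37 C/5% CO2, pin-dosed with compound plus Ro20-1724 medium, held 30 min at room temperature, then given cAMP-d2 and anti-cAMP-cryptate; fluorescence was read after 1 h. Fifteen concentrations, triplicate.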

[3] = molecular target: Thyrotropin receptor (Homo sapiens) (UniProt P16473); test: qHTS assay to identify small molecule antagonists of the thyroid stimulating hormone receptor (TSHR) signaling pathway (AID 1259385; calls by dose curve; note: nearly all actives have a fitted effect of over 20% in size)
Thyrotropin receptor (Homo sapiens), sequence (P16473 whole entry, looked up): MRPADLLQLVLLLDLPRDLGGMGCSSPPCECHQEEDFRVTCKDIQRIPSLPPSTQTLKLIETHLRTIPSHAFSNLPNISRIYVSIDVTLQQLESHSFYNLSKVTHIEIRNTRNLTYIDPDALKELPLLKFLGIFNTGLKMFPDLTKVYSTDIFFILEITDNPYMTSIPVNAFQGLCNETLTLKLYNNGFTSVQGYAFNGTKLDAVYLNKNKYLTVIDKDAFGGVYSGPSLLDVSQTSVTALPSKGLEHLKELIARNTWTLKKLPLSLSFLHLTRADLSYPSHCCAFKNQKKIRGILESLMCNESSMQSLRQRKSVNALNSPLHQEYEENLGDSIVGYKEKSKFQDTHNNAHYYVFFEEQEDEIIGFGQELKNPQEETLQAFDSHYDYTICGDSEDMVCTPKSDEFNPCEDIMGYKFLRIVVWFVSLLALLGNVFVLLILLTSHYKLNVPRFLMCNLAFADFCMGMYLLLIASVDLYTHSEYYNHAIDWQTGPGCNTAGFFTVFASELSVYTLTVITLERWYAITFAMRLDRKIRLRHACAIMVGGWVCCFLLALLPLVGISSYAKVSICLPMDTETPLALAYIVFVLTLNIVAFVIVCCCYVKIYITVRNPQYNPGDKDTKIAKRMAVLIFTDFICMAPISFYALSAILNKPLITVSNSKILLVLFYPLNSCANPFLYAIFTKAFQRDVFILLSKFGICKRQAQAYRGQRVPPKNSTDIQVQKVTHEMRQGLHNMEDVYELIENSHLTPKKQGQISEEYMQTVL
How it was run: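 TSHR-HEK293 cells were plated and held 18 h at 37C/5% CO2, then given compound plus Ro20-1724 and stimulated with TSH at 1.5 ng/mL final. After 30 min at room temperature, cAMP was detected with cAMP-d2/anti-cAMP-cryptate (1 h) by fluorescence.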

[4] = qHTS assay to identify small molecule agonists of the estrogen receptor alpha (ER-alpha) signaling pathway in the presence of an antagonist - cell viability counter screen (AID 1259386);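 note: series mostly up to about 92 µM; cells exposed to compounds for 22 h at 37 °C before the viability read; nearly all actives have a fitted effect of over 30% in size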
How it was run: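 VM7Luc4E2 cells (endogenous full-length ER-alpha, 4×ERE-luciferase) were held 5 days in phenol red-free medium with 10% charcoal-stripped FBS, plated, then given 10.0nM ICI-182,780 and compounds at 15 concentrations for 22hr at 37C; viability read by CellTiter-Fluor fluorescence.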

[5] = molecular target: Progesterone receptor (Homo sapiens) (UniProt P06401); test: qHTS assay to identify small molecule agonists of the progesterone receptor (PR) signaling pathway (AID 1346784; calls by dose curve; note: nearly all actives have a fitted effect of over 30% in size)
Progesterone receptor (Homo sapiens), sequence (P06401 whole entry, looked up): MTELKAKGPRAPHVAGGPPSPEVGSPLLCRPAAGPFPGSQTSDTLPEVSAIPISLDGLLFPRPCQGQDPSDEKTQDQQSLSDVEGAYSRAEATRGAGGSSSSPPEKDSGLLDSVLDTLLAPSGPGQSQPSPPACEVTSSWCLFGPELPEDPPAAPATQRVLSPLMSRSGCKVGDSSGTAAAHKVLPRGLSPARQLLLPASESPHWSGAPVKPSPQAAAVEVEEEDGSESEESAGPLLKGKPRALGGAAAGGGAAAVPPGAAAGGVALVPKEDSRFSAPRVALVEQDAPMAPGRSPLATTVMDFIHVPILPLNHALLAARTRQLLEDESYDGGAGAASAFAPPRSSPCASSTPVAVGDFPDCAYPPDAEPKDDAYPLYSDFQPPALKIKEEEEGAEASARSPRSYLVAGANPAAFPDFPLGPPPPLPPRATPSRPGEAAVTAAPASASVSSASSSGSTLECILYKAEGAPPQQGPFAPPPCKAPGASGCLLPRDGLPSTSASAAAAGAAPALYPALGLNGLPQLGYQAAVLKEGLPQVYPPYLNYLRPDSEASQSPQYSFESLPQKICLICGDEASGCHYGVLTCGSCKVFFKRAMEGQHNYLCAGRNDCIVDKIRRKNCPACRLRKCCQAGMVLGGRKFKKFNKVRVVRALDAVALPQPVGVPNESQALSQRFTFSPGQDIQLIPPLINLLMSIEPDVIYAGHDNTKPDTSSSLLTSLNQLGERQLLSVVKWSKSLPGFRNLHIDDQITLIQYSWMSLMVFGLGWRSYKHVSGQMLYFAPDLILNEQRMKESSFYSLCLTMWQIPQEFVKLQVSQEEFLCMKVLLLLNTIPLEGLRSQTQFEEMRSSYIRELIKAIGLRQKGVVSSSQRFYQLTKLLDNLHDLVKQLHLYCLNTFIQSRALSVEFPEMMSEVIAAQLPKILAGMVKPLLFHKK
How it was run: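 Reporter assay, GripTite PR-UAS-bla HEK 293T cells: 16 hr exposure to DMSO-dissolved compounds at 37C, 5% CO2, in steroid-depleted (2% charcoal-stripped FBS) medium; beta-lactamase measured by FRET fluorescence.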

[6] = molecular target: Progesterone receptor (Homo sapiens) (UniProt P06401); test: qHTS assay to identify small molecule antagonists of the progesterone receptor (PR) signaling pathway (AID 1346795; active = well fitted inhibition curve with a large enough effect in the signal ratio in the repeat runs, not every such curve was filed as active; the % refers to the signal ratio)
How it was run: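 Stimulus R5020 at 1 nM final; cells HEK293T PR-UAS-bla; medium with 2% charcoal-stripped FBS; compound exposure 16 hr at 37C, 5% CO2; detection by FRET beta-lactamase substrate, 2 hr, room temperature.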

[7] = qHTS assay to identify small molecule agonists of the progesterone receptor (PR) signaling pathway - cell viability counter screen (AID 1346799; calls by dose curve; note: nearly all actives have a fitted effect of over 45% in size)
How it was run: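 Multiplexed viability read: CellTiter-Glo luminescence, 30 min RT, following LiveBLAzer FRET measurement on PR-UAS-bla HEK293T cells exposed to compounds 16 hr.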

[8] = qHTS assay to identify small molecule antagonists of the TGF-beta/Smad signaling pathway - cell viability counter screen (AID 1346824); note: nearly all actives have a fitted effect of over 50% in size
How it was run: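 SBE-bla HEK 293T cells were plated overnight at 37 C, then given compounds in DMSO plus TGF-beta1 (added as 0.25 ng/mL solution) for 5 hr. After the bla read, CellTiter-Glo was added to the same wells and luminescence read after 30 min at room temperature.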

[9] = qHTS assay to identify small molecule agonists of the TGF-beta/Smad signaling pathway - cell viability counter screen (AID 1346829); note: top concentration of the series differs between compounds; nearly all actives have a fitted effect of over 45% in size
How it was run: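 Cytotoxicity counter screen: CellTiter-Glo luminescence (30 min, room temperature) measured in the SBE-bla HEK 293T reporter wells after 5 hr compound treatment at 37 C and the 2 hr substrate step.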

[10] = qHTS assay to identify small molecule agonists of the TGF-beta/Smad signaling pathway (AID 1346859; active = well fitted activation curve with a large enough effect in the signal ratio in the repeat runs, not every such curve was filed as active; the % refers to the signal ratio; note: series mostly up to about 77 µM)
How it was run: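 Screening used HEK 293T SBE-bla cells at 4,000/well. Test agents: 5 hr, 37 C. Detection: FRET substrate, 2 hr RT, then excitation 405 nm with emissions at 460 and 530 nm.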

[11] = molecular target: Thyrotropin-releasing hormone receptor (Homo sapiens) (UniProt P34981); test: qHTS assay to identify small molecule antagonists of the thyrotropin-releasing hormone receptor (TRHR) signaling pathway (AID 1346877; active = well fitted inhibition curve with a large enough effect in the repeat runs, not every such curve was filed as active; note: series mostly up to about 51 µM)
Thyrotropin-releasing hormone receptor (Homo sapiens), sequence (P34981 whole entry, looked up): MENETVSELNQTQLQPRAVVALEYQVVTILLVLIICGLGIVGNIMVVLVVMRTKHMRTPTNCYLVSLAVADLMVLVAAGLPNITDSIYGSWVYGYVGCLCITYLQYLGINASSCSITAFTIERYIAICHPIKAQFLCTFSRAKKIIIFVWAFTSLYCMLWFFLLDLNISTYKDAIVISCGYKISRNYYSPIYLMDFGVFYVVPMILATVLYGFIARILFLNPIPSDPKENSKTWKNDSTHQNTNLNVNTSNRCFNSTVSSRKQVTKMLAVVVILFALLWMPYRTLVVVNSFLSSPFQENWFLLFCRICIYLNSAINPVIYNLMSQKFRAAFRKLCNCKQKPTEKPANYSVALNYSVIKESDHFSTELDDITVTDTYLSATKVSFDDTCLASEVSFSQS
How it was run: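 TRHR-expressing HEK293 cells were seeded, cultured 18 h at 37 °C, then loaded with calcium dye for 2 h. Compounds were pre-incubated 5 min at room temperature before 1 nM TRH (final) was added, and kinetic fluorescence was recorded for 3 min.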

[12] = molecular target: Thyrotropin-releasing hormone receptor (Homo sapiens) (UniProt P34981); test: qHTS assay to identify small molecule agonists of the thyrotropin-releasing hormone receptor (TRHR) signaling pathway (AID 1346891; calls by dose curve; note: series mostly up to about 58 µM)
How it was run: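 Readout was intracellular calcium fluorescence in TRHR-Hek293 cells. Cells were incubated 18 h, dye-loaded 2 h at 37 °C, and treated with compound in agonist mode.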

[13] = Human pregnane X receptor (PXR) small molecule agonists, qHTS cell viability counter screen (AID 1346977); note: nearly all actives have a fitted effect of over 50% in size
How it was run: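 In each well, the PXR reporter HepG2 line was checked for viability: CellTiter-Fluor reagent added 23hr post-dosing, fluorescence read after 1hr incubation at 37C.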

[14] = Caspase-3/7 induction in HepG2 cells by small molecules, qHTS assay (AID 1346978); note: nearly all actives have a fitted effect of over 15% in size
How it was run: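 Wild-type HepG2 cells (2,000/well) were settled 5 h at 37 C, 5% CO2, then exposed to compounds in DMSO for 17 h. Caspase-3/7 activity was read by luminescence 30 min after adding Caspase-Glo 3/7 reagent at room temperature.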

[15] = Caspase-3/7 induction in CHO-K1 cells by small molecules, qHTS cell viability counter screen (AID 1346979); note: nearly all actives have a fitted effect of over 35% in size
How it was run: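 Following a 5hr settling period, CHO-K1 cells at 1,500 per well received DMSO-dissolved compounds. Cell viability was quantified 16hr later by CellTiter-Fluor fluorescence, measured after 1hr with reagent at 37C.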

[16] = Caspase-3/7 induction in CHO-K1 cells by small molecules, qHTS assay (AID 1346980); note: nearly all actives have a fitted effect of over 15% in size
How it was run: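 Wild-type cells were seeded at 1,500 per well and settled 5 hr at 37 C, 5% CO2, then exposed to DMSO-dissolved compounds for 17 hr. Caspase-Glo 3/7 reagent was added, and luminescence was read after 30min at room temperature.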

[17] = Caspase-3/7 induction in HepG2 cells by small molecules, qHTS cell viability counter screen (AID 1346981); note: series mostly up to about 92 µM; nearly all actives have a fitted effect of over 30% in size
How it was run: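 Wild-type HepG2 cells (2,000/well) were allowed to settle for 5 hr at 37 C, 5% CO2, then dosed with compounds in DMSO by pin transfer. After 16 hr at 37 C, CellTiter-Fluor was added and fluorescence read 1 hr later.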

[18] = molecular target: Estrogen receptor (Homo sapiens) (UniProt P03372); test: qHTS assay to identify small molecule agonists of the estrogen receptor alpha (ER-alpha) signaling pathway in the presence of an antagonist (AID 1259383; calls by dose curve; note: top concentration of the series differs between compounds; nearly all actives have a fitted effect of over 15% in size)
Estrogen receptor (Homo sapiens), sequence (P03372 whole entry, looked up): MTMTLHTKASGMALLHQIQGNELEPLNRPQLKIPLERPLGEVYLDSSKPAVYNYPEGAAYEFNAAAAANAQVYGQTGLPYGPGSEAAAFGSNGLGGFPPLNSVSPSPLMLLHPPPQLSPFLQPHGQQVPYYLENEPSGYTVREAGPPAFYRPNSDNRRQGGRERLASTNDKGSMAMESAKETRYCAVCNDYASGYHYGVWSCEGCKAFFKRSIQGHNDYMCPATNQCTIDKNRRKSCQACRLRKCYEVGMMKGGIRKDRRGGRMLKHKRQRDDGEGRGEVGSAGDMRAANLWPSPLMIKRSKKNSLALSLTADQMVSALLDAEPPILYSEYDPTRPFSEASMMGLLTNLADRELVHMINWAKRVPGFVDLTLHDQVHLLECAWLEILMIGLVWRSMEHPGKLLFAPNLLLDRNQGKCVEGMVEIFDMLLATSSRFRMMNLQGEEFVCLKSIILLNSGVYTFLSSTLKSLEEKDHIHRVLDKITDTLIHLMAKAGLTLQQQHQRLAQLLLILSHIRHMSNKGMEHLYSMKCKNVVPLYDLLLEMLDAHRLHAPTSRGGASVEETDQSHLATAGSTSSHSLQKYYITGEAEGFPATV
How it was run: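 VM7Luc4E2 cells (endogenous full-length ER-alpha, 4×ERE-luciferase) were precultured 5 days in phenol red-free medium with 10% charcoal-stripped FBS, given 10.0nM ICI-182,780 (final), then treated with compounds at 15 concentrations for 22hr at 37C; luminescence read with ONE-Glo.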

[19] = qHTS assay to identify small molecule antagonists of the progesterone receptor (PR) signaling pathway - cell viability counter screen (AID 1346798); note: series mostly up to about 92 µM; nearly all actives have a fitted effect of over 50% in size
How it was run: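 In the same plates used for the beta-lactamase readout, cell viability of compound- and R5020-treated PR-UAS-bla HEK293T cells (16 hr, 37C) was assessed by CellTiter-Glo luminescence.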
% is set by controls: 0 for no effect and ±100 for the full control effect.

N#Cc1cscn1
inactive: outcome [1] | outcome [2] | outcome [3] | outcome [4] | Potency [5] | Potency [6] | outcome [7] | outcome [8] | outcome [9] | outcome [10] | outcome [11] | outcome [12] | outcome [13] | outcome [14] | Potency [15] | outcome [16] | outcome [17]

[O]=[Mo](=[O])=[O]
inactive: activity change, negative = cytotoxicity [1] -3.58% [at 19 µM] | activation [18] -1.83% [at 19 µM] | activity change, negative = inhibition [3] 4.59% [at 19 µM] | activation [5] 1.92% [at 19 µM] | activity change, negative = inhibition [6] 2.07% [at 18.9 µM] | activity change, negative = cytotoxicity [19] 2.8% [at 18.9 µM] | activity change, negative = cytotoxicity [7] 7.88% [at 19 µM] | viability change, negative = cytotoxic [8] 0.506% [at 15.8 µM] | activation [10] 0.212% [at 15.8 µM] | activity change, negative = cytotoxicity [13] 1.91% [at 19 µM] | caspase activation [14] 1.23% [at 19 µM] | activity change, negative = cytotoxicity [15] 3.86% [at 19 µM] | caspase-3/7 activation [16] 0.334% [at 19 µM] | activity change, negative = cytotoxicity [17] -3.34% [at 19 µM]

OCC(O)CN1CCN(c2ccccc2)CC1 (configuration not stated)
inactive: outcome [1] | outcome [2] | outcome [3] | outcome [4] | Potency [5] | Potency [6] | outcome [7] | outcome [8] | outcome [9] | outcome [10] | outcome [11] | outcome [12] | outcome [13] | outcome [14] | outcome [16] | outcome [17]

CCCCCC(C)O (configuration not stated)
inactive: outcome [1] | Potency [18] | outcome [4] | Potency [5] | outcome [19] | outcome [7] | outcome [8] | outcome [9] | outcome [10] | outcome [11] | outcome [12] | outcome [13] | outcome [14] | Potency [15] | outcome [16] | outcome [17]

CCO[Si](CC)(OCC)OCC
inactive: outcome [1] | Potency [18] | outcome [4] | Potency [5] | Potency [6] | outcome [19] | outcome [7] | outcome [8] | outcome [9] | outcome [10] | outcome [11] | outcome [12] | outcome [14] | outcome [16] | outcome [17]

CC(C)=CCC/C(C)=C/COC=O
inactive: outcome [1] | outcome [2] | outcome [3] | outcome [4] | Potency [5] | Potency [6] | outcome [19] | outcome [7] | outcome [8] | outcome [9] | outcome [10] | outcome [11] | outcome [12] | outcome [13] | outcome [14] | Potency [15] | outcome [16] | outcome [17]

COc1ccc2c(c1)c1c3n2CCN(C)C3=NCC1
inactive: outcome [1] | Potency [18] | outcome [4] | Potency [5] | Potency [6] | outcome [7] | outcome [9] | outcome [10] | outcome [11] | outcome [12] | outcome [14] | Potency [15] | outcome [16] | outcome [17]

CC(=O)OC(C)=O
inactive: outcome [1] | outcome [2] | outcome [3] | outcome [4] | Potency [5] | Potency [6] | outcome [19] | outcome [7] | outcome [8] | outcome [9] | outcome [10] | outcome [11] | outcome [12] | Potency [15] | outcome [16] | outcome [17]

OC[C@@H](O)C(O)[C@@H](O)CO (some centres not stated)
inactive: outcome [1] | outcome [2] | outcome [3] | outcome [4] | Potency [5] | Potency [6] | outcome [19] | outcome [7] | outcome [8] | outcome [9] | outcome [10] | outcome [11] | outcome [12] | outcome [13] | outcome [14] | Potency [15] | outcome [16] | outcome [17]

O=C1c2ccccc2C(=O)c2cc(Cl)ccc21
inactive: activity change, negative = cytotoxicity [1] 1.86% [at 8.39 µM] | activation [18] 1.09% [at 8.39 µM] | activity change, negative = inhibition [3] -1.43% [at 8.39 µM] | activation [5] 2.34% [at 8.39 µM] | activity change, negative = inhibition [6] 1.29% [at 8.39 µM] | activity change, negative = cytotoxicity [19] -7.61% [at 8.39 µM] | activity change, negative = cytotoxicity [7] 13.3% [at 8.39 µM] | viability change, negative = cytotoxic [8] -4.61% [at 6.97 µM] | activity change, negative = cytotoxicity [9] 7.07% [at 6.97 µM] | activation [10] 1.62% [at 6.97 µM] | activity, negative = inhibition [11] -0.75% [at 4.65 µM] | activation [12] 0.0495% [at 5.23 µM] | activity change, negative = cytotoxicity [13] -0.0384% [at 8.39 µM] | caspase activation [14] -1.72% [at 8.39 µM] | caspase-3/7 activation [16] -0.328% [at 8.39 µM] | activity change, negative = cytotoxicity [17] 3.18% [at 8.39 µM]

Cn1nnc2c(C(N)=O)ncn2c1=O
inactive: outcome [1] | Potency [18] | outcome [4] | Potency [5] | outcome [19] | outcome [7] | outcome [8] | outcome [9] | outcome [10] | outcome [11] | outcome [12] | outcome [13] | outcome [14] | Potency [15] | outcome [16] | outcome [17]

c1ccc2cnccc2c1
inactive: outcome [1] | Potency [18] | outcome [4] | Potency [5] | outcome [19] | outcome [7] | outcome [8] | outcome [9] | outcome [10] | outcome [13] | outcome [14] | Potency [15] | outcome [16] | outcome [17]

COS(=O)(=O)O
inactive: outcome [1] | outcome [2] | outcome [3] | outcome [4] | Potency [5] | Potency [6] | outcome [19] | outcome [7] | outcome [8] | outcome [10] | outcome [11] | outcome [12] | outcome [13] | outcome [14] | Potency [15] | outcome [16] | outcome [17]
